Several values for one entry are separate records, joined by “and”; a condition that tells them apart may be missing. Equal entries are not always repeated. Records with an inconclusive call do not appear. Unmarked numbers belong to inactive results. Activity calls are given as the source filed them. Unless noted, calls follow the shape of the full dose curve.

Sequence of Estrogen receptor (Homo sapiens) (P03372 whole entry, looked up): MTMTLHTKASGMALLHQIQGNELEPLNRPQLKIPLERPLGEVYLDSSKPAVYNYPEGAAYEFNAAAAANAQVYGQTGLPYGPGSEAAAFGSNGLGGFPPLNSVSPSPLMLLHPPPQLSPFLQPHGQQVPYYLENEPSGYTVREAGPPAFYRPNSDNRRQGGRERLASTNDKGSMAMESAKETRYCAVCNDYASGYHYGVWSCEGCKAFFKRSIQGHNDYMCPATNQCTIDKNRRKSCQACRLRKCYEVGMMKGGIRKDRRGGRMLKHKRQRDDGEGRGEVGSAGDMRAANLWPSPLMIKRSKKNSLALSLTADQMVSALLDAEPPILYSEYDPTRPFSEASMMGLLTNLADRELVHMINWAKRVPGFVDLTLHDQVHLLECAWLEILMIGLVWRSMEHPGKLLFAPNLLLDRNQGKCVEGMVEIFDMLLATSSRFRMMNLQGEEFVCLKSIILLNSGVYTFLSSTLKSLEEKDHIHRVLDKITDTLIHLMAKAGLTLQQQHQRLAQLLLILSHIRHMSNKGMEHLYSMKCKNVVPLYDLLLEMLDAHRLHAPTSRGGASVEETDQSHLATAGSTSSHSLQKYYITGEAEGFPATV
Sequence of Glucocorticoid receptor (Homo sapiens) (P04150 whole entry, looked up): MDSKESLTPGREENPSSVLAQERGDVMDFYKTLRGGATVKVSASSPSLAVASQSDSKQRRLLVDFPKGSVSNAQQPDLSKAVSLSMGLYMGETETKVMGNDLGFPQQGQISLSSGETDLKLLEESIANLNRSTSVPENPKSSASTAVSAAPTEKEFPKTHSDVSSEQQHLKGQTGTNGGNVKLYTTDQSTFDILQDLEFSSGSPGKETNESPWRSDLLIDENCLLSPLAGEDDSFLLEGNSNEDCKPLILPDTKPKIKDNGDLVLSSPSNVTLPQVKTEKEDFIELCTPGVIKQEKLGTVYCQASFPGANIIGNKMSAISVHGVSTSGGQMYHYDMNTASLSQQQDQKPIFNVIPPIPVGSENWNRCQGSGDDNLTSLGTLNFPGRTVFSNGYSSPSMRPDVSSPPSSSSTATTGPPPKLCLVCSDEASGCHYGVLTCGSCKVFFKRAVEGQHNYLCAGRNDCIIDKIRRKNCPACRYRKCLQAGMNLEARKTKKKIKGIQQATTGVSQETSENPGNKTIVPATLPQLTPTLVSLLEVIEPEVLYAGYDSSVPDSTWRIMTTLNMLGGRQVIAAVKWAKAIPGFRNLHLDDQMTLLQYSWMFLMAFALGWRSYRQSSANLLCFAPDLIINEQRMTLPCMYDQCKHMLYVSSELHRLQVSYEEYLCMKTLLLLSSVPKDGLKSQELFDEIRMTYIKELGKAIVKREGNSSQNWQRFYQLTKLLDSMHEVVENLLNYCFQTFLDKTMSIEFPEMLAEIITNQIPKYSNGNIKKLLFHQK
Sequence of Peroxisome proliferator-activated receptor delta (Homo sapiens) (Q03181 whole entry, looked up): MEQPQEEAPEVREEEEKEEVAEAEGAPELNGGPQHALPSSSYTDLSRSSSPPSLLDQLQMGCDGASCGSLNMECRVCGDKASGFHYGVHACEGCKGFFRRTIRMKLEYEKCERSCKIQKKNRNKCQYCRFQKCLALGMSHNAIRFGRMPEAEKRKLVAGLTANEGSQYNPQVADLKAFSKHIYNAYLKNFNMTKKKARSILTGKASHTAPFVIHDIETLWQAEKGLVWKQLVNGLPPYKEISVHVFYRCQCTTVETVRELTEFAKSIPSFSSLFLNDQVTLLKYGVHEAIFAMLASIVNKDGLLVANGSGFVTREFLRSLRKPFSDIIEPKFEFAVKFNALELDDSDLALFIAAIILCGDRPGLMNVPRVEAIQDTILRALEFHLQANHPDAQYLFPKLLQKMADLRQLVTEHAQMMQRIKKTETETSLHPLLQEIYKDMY
Sequence of Androgen receptor (Homo sapiens) (P10275 whole entry, looked up): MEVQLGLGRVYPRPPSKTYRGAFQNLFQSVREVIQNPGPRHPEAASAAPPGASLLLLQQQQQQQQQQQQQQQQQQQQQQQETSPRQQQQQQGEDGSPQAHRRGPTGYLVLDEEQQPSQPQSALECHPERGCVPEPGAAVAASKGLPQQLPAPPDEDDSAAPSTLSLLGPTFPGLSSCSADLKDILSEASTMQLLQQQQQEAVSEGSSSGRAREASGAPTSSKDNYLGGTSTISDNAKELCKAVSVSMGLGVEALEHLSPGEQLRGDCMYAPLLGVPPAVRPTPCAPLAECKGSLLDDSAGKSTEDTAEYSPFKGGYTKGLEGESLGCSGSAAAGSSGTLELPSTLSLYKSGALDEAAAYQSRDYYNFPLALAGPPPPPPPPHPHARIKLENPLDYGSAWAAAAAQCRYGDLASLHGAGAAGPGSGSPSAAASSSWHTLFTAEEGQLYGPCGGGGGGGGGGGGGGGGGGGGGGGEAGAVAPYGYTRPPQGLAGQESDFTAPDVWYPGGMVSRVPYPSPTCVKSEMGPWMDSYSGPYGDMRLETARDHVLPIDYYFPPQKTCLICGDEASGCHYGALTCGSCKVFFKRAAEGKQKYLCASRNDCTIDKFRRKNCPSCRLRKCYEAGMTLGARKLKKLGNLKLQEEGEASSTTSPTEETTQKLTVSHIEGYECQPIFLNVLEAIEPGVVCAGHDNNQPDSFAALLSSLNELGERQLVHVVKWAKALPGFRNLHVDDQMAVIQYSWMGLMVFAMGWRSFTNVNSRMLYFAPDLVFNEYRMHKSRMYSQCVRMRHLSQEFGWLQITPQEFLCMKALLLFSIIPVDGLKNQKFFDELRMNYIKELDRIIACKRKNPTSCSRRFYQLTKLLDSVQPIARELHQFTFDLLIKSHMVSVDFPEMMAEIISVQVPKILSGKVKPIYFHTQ
Sequence of Bile acid receptor (Homo sapiens) (Q96RI1 whole entry, looked up): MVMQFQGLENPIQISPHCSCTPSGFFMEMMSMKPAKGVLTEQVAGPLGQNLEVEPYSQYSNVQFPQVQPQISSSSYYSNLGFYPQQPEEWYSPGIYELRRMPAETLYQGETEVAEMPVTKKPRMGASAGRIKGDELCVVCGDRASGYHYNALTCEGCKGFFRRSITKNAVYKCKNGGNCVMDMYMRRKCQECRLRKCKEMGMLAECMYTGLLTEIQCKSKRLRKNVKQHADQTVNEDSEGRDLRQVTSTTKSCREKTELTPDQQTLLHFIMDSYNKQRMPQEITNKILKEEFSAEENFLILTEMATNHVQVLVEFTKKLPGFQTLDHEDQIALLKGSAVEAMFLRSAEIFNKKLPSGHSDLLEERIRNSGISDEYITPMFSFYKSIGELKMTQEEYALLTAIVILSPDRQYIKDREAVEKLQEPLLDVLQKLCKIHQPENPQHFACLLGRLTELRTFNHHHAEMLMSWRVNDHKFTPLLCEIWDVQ

One assay has as its target Estrogen receptor (Homo sapiens) (UniProt P03372). Description: qHTS assay for small molecule agonists of estrogen receptor alpha signaling (AID 588514). Also: nearly all actives have a fitted effect of over 70% in size. Also: potency is read from the fitted curve at half-maximal effect.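 As to activation: 0% = vehicle only and 100% = reference agonist.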 The conditions noted are these: ER-alpha-UAS-bla HEK293, beta-lactamase ratio, 18 h; series mostly up to 76.8 µM; activation: at the top concentration. In outline:
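Cells were plated at 5000/well, incubated 4 hrs at 37 C, dosed with compound titration series, incubated 18 hrs at 37 C, loaded with CCF4 dye for 2 hrs at RT, then fluorescence was read.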
For orientation: In qHTS, concentration-response curves come from the screen itself.
Regarding `Oc1cccc(Cl)c1Cl`, the “activation” value was 3.92%.
Turning to `CCC/C=N/O`, the “activation” value was -2.98%.
On the same count and under the same terms, the value for `Nc1cccc2ccccc12` was -0.738%.
For the compound `COc1c(C(C)(C)C)cc([N+](=O)[O-])c(C)c1[N+](=O)[O-]`, the Potency was 7.08 µM (active).
With `C=C(Cl)CCl`, the “activation” value is 1.03%.
On the same count and under the same terms, then `Cl/C=C/Cl`, with 4.13%.
Same read-out and setting: then `O=C(O)c1cccc(Cl)c1`, with -0.115%.
For `C1CC2OC2CC1C1CO1` (stereo unspecified), the Potency entry is “inactive”.
As for `Brc1cccc(-c2ccccc2)c1`, the “activation” value was 0.0987%.
The same measure, in the same setting: the value for `Oc1c(Cl)cccc1Cl` was 4.39%; that for `Cl/C=C\Cl` was -0.571%.
The same measure, in the same setting: the value for `CCBr` was -1.32%; that for `O=[N+]([O-])c1ccc(Cl)c(Cl)c1Cl` was -0.673%; that for `N#CCCC#N` was 0%.
Same read-out and setting: the value for `Cc1ccccc1[N+](=O)[O-]` was -5.83%; that for `OCCBr` was -7.9%.
On to `OCC(Cl)CCl` (stereo unspecified), for which the “activation” value is -3%.
The same measure, in the same setting: the value for `COc1ccc(C=O)cc1` was 5.14%; that for `CC(=O)CCC(C)=O` was 0.771%; that for `CC(C#N)CCC#N` (stereo unspecified) was 1.94%.

Another assay has as its target Androgen receptor (Homo sapiens) (UniProt P10275). Description: qHTS assay for small molecule agonists of androgen receptor signaling (AID 588515; active = well fitted curve in the direction sought with a large enough effect in the signal ratio, with a control signal flat; the % refers to the signal ratio; also: % is scaled to controls: 0 for no effect and ±100 for the full control effect). As to conditions: AR-UAS-bla HEK293, beta-lactamase ratio, agonist 16 h; stronger effect = higher value. In outline: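 EC50 and efficacy came from Hill fits of titrations (up to 92 uM) normalized to 30 nM R1881 as 100% and DMSO as 0%. Compound exposure was 16 h at 37 C on AR-UAS-bla HEK293 cells, with a 405/460/530 nm CCF4 fluorescence read.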
On to `Cc1cnc[nH]1`, for which the activation is -7.55%.
Same read-out and setting: the value for `CC12CC1(C)C(=O)N(c1cc(Cl)cc(Cl)c1)C2=O` (stereo unspecified) was -2.56% and 15.9%; that for `CCCCCC[N+](=O)[O-]` was 8.93%.

Another assay has as its target Bile acid receptor (Homo sapiens) (UniProt Q96RI1). Briefly: qHTS assay for small molecule antagonists of farnesoid X receptor signaling (AID 588526). Also: % is scaled to controls: 0 for no effect and ±100 for the full control effect. The conditions noted are these: HEK293T FXR-UAS-bla, beta-lactamase ratio, antagonist mode; series mostly up to 76.7 µM; activity change, negative = inhibition: at the top concentration. In outline:
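Antagonist mode: titrated compounds tested against chenodeoxycholic acid stimulation (normalized to 50 uM CDCA and DMSO) in GeneBLAzer HEK293T cells for 16 h. Beta-lactamase read by CCF4 fluorescence; IC50 from Hill fits.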
For the compound `CCC/C=N/O`, the “activity change, negative = inhibition” value is -3.08%.
Still for that read-out and setting: then `Cc1cnc[nH]1`, with 1.57%.
On the same count and under the same terms, then `CN(C)N=O`, with -2.67%; and `ClCCOCOCCCl`, with 2.76%.
Still for that read-out and setting: the value for `CC(C)(Cl)[N+](=O)[O-]` was 4.92%; that for `CCCCOCC1CO1` (stereo unspecified) was -3.58%.
As to `O=C(O)c1cccc(Cl)c1`, the “activity change, negative = inhibition” value was -1.84%.
In the case of `C1CC2OC2CC1C1CO1` (stereo unspecified), the outcome was inactive.
Take `Brc1cccc(-c2ccccc2)c1`: the “activity change, negative = inhibition” value was 4.62%.
On the same count and under the same terms, then `ClCCOCCCl`, with -12.6%; and `OCCBr`, with -3.18%; and `N#CCCCCC#N`, with -13.1%.
On to `CCCCCC[N+](=O)[O-]`, for which the “activity change, negative = inhibition” value is 8.37%.

The next assay has the same target. Briefly: qHTS assay for small molecule agonists of farnesoid X receptor signaling (AID 588527).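 Also: 0% = vehicle basal and 100% = reference agonist.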 The conditions noted are these: HEK293T FXR-UAS-bla, beta-lactamase ratio, 16 h; stronger effect = higher value. In short, it runs like this: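 Quantitative HTS used FXR-UAS-bla HEK293T cells with 16 h compound incubation at 37 C. EC50 values came from concentration-response curves normalized to chenodeoxycholic acid.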
As to `CCC/C=N/O`, the activation was 0.311%.
Consider `Cc1cnc[nH]1`, for which the activation is -0.548%.
Still for that read-out and setting: the value for `CN(C)N=O` was -0.99%.
As for `ClCCOCOCCCl`, the activation is 0.794%.
The same measure, in the same setting: the value for `CC(C)(Cl)[N+](=O)[O-]` was 0.224%; that for `CCCCOCC1CO1` (stereo unspecified) was -3.01%.
On the same count and under the same terms, then `O=C(O)c1cccc(Cl)c1`, with 2.01%; and `C1CC2OC2CC1C1CO1` (stereo unspecified), with -0.198%.
On to `Brc1cccc(-c2ccccc2)c1`, for which the activation is -2.22%.
The same measure, in the same setting: then `ClCCOCCCl`, with -1.24%; and `N#CCCC#N`, with -0.443%; and `OCCBr`, with -2.65%.
Same read-out and setting: then `N#CCCCCC#N`, with -2.39%; and `CCCCCC[N+](=O)[O-]`, with 1.12%.

The next assay concerns the target Glucocorticoid receptor (Homo sapiens) (UniProt P04150). Description: qHTS assay for small molecule agonists of glucocorticoid receptor signaling (AID 588532; active = well fitted curve in the direction sought with a large enough effect in the signal ratio, with a control signal flat; the % refers to the signal ratio;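 also: 100% = dexamethasone at 0.1 µM and 0% = DMSO only wells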). As to conditions: HeLa MMTV-bla, beta-lactamase ratio, agonist, 18 h; stronger effect = higher value; percent of dexamethasone control, DMSO zero. In short, it runs like this: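 HeLa GRE-bla reporter cells; 18 h compound exposure at 37 C; 2 h CCF4 loading at room temperature; fluorescence at 460 and 530 nm; EC50 by Hill equation.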
`Oc1cccc(Cl)c1Cl`: the activation was -0.403%.
Turning to `CCC/C=N/O`, the activation was 5.99%.
The same measure, in the same setting: then `Cc1cnc[nH]1`, with -8.66%.
The same measure, in the same setting: then `CN(C)N=O`, with -2.94%; and `COc1c(C(C)(C)C)cc([N+](=O)[O-])c(C)c1[N+](=O)[O-]`, with -4.08%.
Same read-out and setting: the value for `C=C(Cl)CCl` was -2.96%; that for `ClCCOCOCCCl` was -0.285%.
As for `CC12CC1(C)C(=O)N(c1cc(Cl)cc(Cl)c1)C2=O` (stereo unspecified), the activation is -1.15% and -3.35%.
The same measure, in the same setting: then `CC(C)(Cl)[N+](=O)[O-]`, with -3.18%; and `Cl/C=C/Cl`, with -4.99%.
Same read-out and setting: the value for `CCCCOCC1CO1` (stereo unspecified) was -2.49%; that for `Brc1cccc(-c2ccccc2)c1` was -4.94%.
The same measure, in the same setting: the value for `ClCCOCCCl` was 0.183%.
For `CCNCC`, the activation was 0.672%.
Same read-out and setting: the value for `CC(C)C#N` was 1.53%.
Turning to `Cl/C=C\Cl`, the activation is 16.7%.
In the case of `CCBr`, the activation was 4.52%.
Consider `Cc1ccccc1[N+](=O)[O-]`, for which the activation was -7.47%.
As to `OCCBr`, the activation is -2.73%.
Consider `C=CC(=O)OCCN(C)C`, for which the activation was 1.15%.
With `CC(C)(C)C(O)(CCc1ccc(Cl)cc1)Cn1cncn1` (stereo unspecified), the activation was 3.38% and -5.28%.
Same read-out and setting: the value for `N#CCCCCC#N` was -2.66%; that for `c1ccc(C2CO2)cc1` (stereo unspecified) was 9.49%.
Still for that read-out and setting: then `OCC(Cl)CCl` (stereo unspecified), with 11.4%.
With `COc1ccc(C=O)cc1`, the activation was -0.198%.
The same measure, in the same setting: the value for `CC(=O)CCC(C)=O` was -5.45%.
Same read-out and setting: the value for `C=CC(=O)OCC(CC)CCCC` (stereo unspecified) was -0.1% and -12.6%; that for `CC(C#N)CCC#N` (stereo unspecified) was 5.21%.

For the next assay the target is unchanged. Description: qHTS assay for small molecule antagonists of glucocorticoid receptor signaling (AID 588533; active = well fitted inhibition curve with a large enough effect in the signal ratio, with a control signal flat, not every such curve was filed as active; the % refers to the signal ratio; also: % is scaled to controls: 0 for no effect and ±100 for the full control effect). As to conditions: HeLa MMTV-bla, GRE beta-lactamase ratio, antagonist mode, 18 h; series mostly up to 76.8 µM; activity change, negative = inhibition: at the top concentration. In outline:
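Antagonist-mode qHTS: compound titrations added to GRE-bla HeLa cells, then dexamethasone 2 nM final; 18 h, 37 C. CCF4 FRET fluorescence normalized to dexamethasone and DMSO; IC50 from Hill fit.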
As for `Oc1cccc(Cl)c1Cl`, the “activity change, negative = inhibition” value was -22.6%.
Still for that read-out and setting: the value for `CCC/C=N/O` was -4.84%; that for `CN(C)N=O` was -1.61%; that for `COc1c(C(C)(C)C)cc([N+](=O)[O-])c(C)c1[N+](=O)[O-]` was 29.1%.
On the same count and under the same terms, then `C=C(Cl)CCl`, with 7.24%; and `ClCCOCOCCCl`, with 22.9%.
Consider `CC12CC1(C)C(=O)N(c1cc(Cl)cc(Cl)c1)C2=O` (stereo unspecified), for which the outcome was inactive.
Consider `Brc1cccc(-c2ccccc2)c1`, for which the “activity change, negative = inhibition” value is 3.1%.
On the same count and under the same terms, the value for `CCNCC` was 4.75%; that for `CC(C)C#N` was 3.75%.
On the same count and under the same terms, the value for `Cl/C=C\Cl` was 8.79%; that for `CCBr` was 5.88%; that for `Cc1ccccc1[N+](=O)[O-]` was -10.3%.
As to `CC(C)(C)C(O)(CCc1ccc(Cl)cc1)Cn1cncn1` (stereo unspecified), the outcome was inactive.
Turning to `N#CCCCCC#N`, the “activity change, negative = inhibition” value was -8.04%.
The same measure, in the same setting: the value for `c1ccc(C2CO2)cc1` (stereo unspecified) was 4.42%; that for `CCCCCC[N+](=O)[O-]` was 2.35%; that for `CC(=O)CCC(C)=O` was 7%.
On the same count and under the same terms, then `C=CC(=O)OCC(CC)CCCC` (stereo unspecified), with 0.228%; and `CC(C#N)CCC#N` (stereo unspecified), with -7.16%.

The target of a further assay is Peroxisome proliferator-activated receptor delta (Homo sapiens) (UniProt Q03181). Briefly: qHTS assay for small molecule agonists of peroxisome proliferator-activated receptor delta signaling (AID 588534).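 Also: 0% = DMSO basal wells and 100% = positive control agonist at 10 µM.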 The conditions noted are these: HEK293T PPARdelta-UAS-bla, beta-lactamase ratio, 18 h; series mostly up to 76.7 µM; activation: at the top concentration. In outline:
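Fluorescence from CCF4 substrate cleavage by beta-lactamase reporter, read 2 hrs at RT, measured agonist activity. Compounds were tested with 18 hrs exposure at 37 C. Concentration-response data fitted to Hill equation.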
Take `Oc1cccc(Cl)c1Cl`: the “activation” value was 9.93%.
`Nc1cccc2ccccc12`: the “activation” value is -9.2%.
On the same count and under the same terms, the value for `Cc1cnc[nH]1` was -1.89%; that for `COc1c(C(C)(C)C)cc([N+](=O)[O-])c(C)c1[N+](=O)[O-]` was 8.05%.
Still for that read-out and setting: then `C=C(Cl)CCl`, with 0.881%.
`CC12CC1(C)C(=O)N(c1cc(Cl)cc(Cl)c1)C2=O` (stereo unspecified): the outcome was inactive.
For the compound `CC(C)(Cl)[N+](=O)[O-]`, the “activation” value was 2.52%.
On the same count and under the same terms, then `Cl/C=C/Cl`, with -4.26%; and `CCCCOCC1CO1` (stereo unspecified), with -9.03%.
Same read-out and setting: then `O=C(O)c1cccc(Cl)c1`, with 4.68%.
As to `C1CC2OC2CC1C1CO1` (stereo unspecified), the outcome was inactive.
Turning to `Oc1c(Cl)cccc1Cl`, the “activation” value is -0.396%.
On the same count and under the same terms, then `ClCCOCCCl`, with -1.09%.
For `CCNCC`, the “activation” value was 6.31%.
Same read-out and setting: then `CC(C)C#N`, with 8.15%; and `Cl/C=C\Cl`, with 7.85%.
Turning to `N#CCCC#N`, the “activation” value is -0.733%.
For the compound `CC(C)(C)C(O)(CCc1ccc(Cl)cc1)Cn1cncn1` (stereo unspecified), the “activation” value was 7.32%.
As for `N#CCCCCC#N`, the “activation” value is -2.15%.
Same read-out and setting: then `CN=C=O`, with 3.68%; and `c1ccc(C2CO2)cc1` (stereo unspecified), with -6.85%; and `CCCCCC[N+](=O)[O-]`, with 4.52%.
`OCC(Cl)CCl` (stereo unspecified): the “activation” value is 8.79%.
Same read-out and setting: the value for `COc1ccc(C=O)cc1` was -0.459%.
The same measure, in the same setting: then `Nc1ccc(Cl)c(Cl)c1`, with 0.442%; and `CC(=O)CCC(C)=O`, with 2.66%.
With `C=CC(=O)OCC(CC)CCCC` (stereo unspecified), the outcome was inactive.
In the case of `CC(C#N)CCC#N` (stereo unspecified), the “activation” value is 2.96%.
